According to the supplement of paper PMC5407854, “Inhibitor of ppGalNAc-T3-mediated O-glycosylation blocks cancer cell invasiveness and lowers FGF23 levels” (eLife, 2017):
In all, about 1,700 compounds were measured (“T3 sensor activation Q score (MG/GFP ratio z-score vs DMSO controls)”: median about 0.25, highest 2% from about 1.9 on). This excerpt belongs to a sample that is enriched for the highest values.

What follows are compounds tested on ppGalNAc-T3 sensor (assay: T3 sensor activation Q score (MG/GFP ratio z-score vs DMSO controls) (SD units); higher = more sensor activation (inhibition of ppGalNAc-T3 glycosylation)). Settings: HEK293 sensor cells; 10 µM; 6 h.
Procedure: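 Cells were treated with compound at 10 uM for 6 h, then MG/GFP ratio was read by flow cytometry (10,000 cells per well, duplicate wells). Q = (R - R_neg)/SD_neg relative to DMSO vehicle controls; the signal rises when the glycosyltransferase is inhibited.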

SMILES | T3 sensor activation Q score
N=C(N)n1c(N)nc2ccccc2c1=O | -0.55
CN(C)S(=O)(=O)c1ccccc1N=C=S | -1.15
O=C(O)c1cccc2c1C(=O)c1cccc3snc-2c13 | -0.15
C=CCNC(=S)NCC=C | 0.35
CC(C)CCCCCCCCCCCCC(=O)NCC(=O)NC1C(C)OC(Nc2ncnc3nc[nH]c23)C(O)C1O (stereo not drawn) | -1.5
O=C(c1ccc(OCCN2CCCCC2)cc1)c1c(-c2ccc(O)cc2)sc2cc(O)ccc12 | 2.7
Nc1nc(N)c2cc(Sc3ccc4ccccc4c3)ccc2n1 | 1.15
CCOC(=O)c1nn(-c2ccccc2)cc1O | 0.05
Nc1ccc(S(=O)(=O)NCC2CCCCO2)cc1 (stereo not drawn) | 1.6
Oc1ccc(Nc2ccnc3cc(Cl)ccc23)cc1 | 1.1
COC(=O)C1(F)C(=O)NC(=O)NC1OC (stereo not drawn) | 0.6
O=C(Nc1ccc(Nc2ccncc2)cc1)c1ccc(Nc2ccnc3ccc([N+](=O)[O-])cc23)cc1[N+](=O)[O-] | -1.4
c1ccc2[nH]c(-c3ccncc3)nc2c1 | 0.2
CC1CC(C)(C)NC2(CCCC2)N1 (stereo not drawn) | -0.6
CN(C)S(=O)(=O)Nc1cccc(Br)c1 | 1.8
CCOC(=O)N1CCN(Cc2c(O)ccc3ccccc23)CC1 | -0.95
CCOC(=O)C1(C#N)C(=O)CSC1=Nc1ccccc1Cl (stereo not drawn) | -1.05
Cn1c(=O)c2c(nc(Cc3ccccc3)n2C)n(C)c1=O | 1.9
CC1(C)OC2C(CO)OC(n3cnc4c(=S)nc[nH]c43)C2O1 (stereo not drawn) | 0.4
Nc1c(Cl)cc(S(N)(=O)=O)cc1S(N)(=O)=O | 1.1
C/C(=N\NC(=S)N1CC2CCC(CC2)C1)c1cnccn1 | -1.2
CCOC(=O)c1cc[nH]c1CC(=O)NC | 0.6

SMILES | T3 sensor activation Q score
CCOC(=O)Nc1c2ccccc2nc2ccccc12 | -1.8
C[C@@H]1C[C@H]2OC(=O)[C@@]3(C)CCC[C@@](C)([C@@H]23)[C@@]1(O)CCc1ccoc1 | 0.2
NC(N)=NS(=O)(=O)c1ccc(N=C2C(=O)Nc3ccccc32)cc1 | 0.3
CC1=C2C3OC(=O)C(C)C3CCC2(C)C=C(Cl)C1=O (stereo not drawn) | 1.1
O=C(C(=O)c1cccnc1)c1cccnc1 | 1.75
O=C(Nc1ccc(Nc2ccncc2)cc1)c1ccc([N+](=O)[O-])cc1 | 0.75
O=C(COc1ccc([N+](=O)[O-])cc1Cl)N1CCOCC1 | 1.85
Cc1ccn(C)c(=N)c1 | 2
C=CCN=C(NC#N)SC | 0.05
NC(=O)Nc1ccc(Nc2ccccc2)cc1 | 0.7
COc1cccc(/C=C2\CCc3ccccc3C2=O)c1 | -0.1
Nc1ccc(N=Nc2ccc(O)cc2)c(N)n1 | 1.5
O=c1cc(-c2ccc(Cl)cc2)[nH]c2ccccc12 | 0
OCc1nc2nc(Cl)c(Cl)nc2[nH]1 | -1.15
NC(N)=NCCCS(=O)(=O)Nc1ccc(Nc2c3ccccc3nc3cc([N+](=O)[O-])ccc23)cc1 | -0.75
CC(=O)[C@H]1CC[C@H]2[C@@H]3CCC4=CC(=O)CC[C@]4(C)[C@@]3(F)[C@@H](O)C[C@]12C | 0.55
COc1c(C=O)c2c(c(OC)c1OC)-c1ccc(OC)c(=O)cc1C(NC(C)=O)CC2 (stereo not drawn) | 4.1
CC1CC=C(O)C12OCC(C)(C)CO2 (stereo not drawn) | -0.05
CN(C)c1ccc(/C=C2/C=C(c3ccc4c(c3)CCCC4)OC2=O)cc1 | 0.9
C#CC1(O)CCC2C3CCC4=Cc5oncc5CC4(C)C3CCC21C (stereo not drawn) | 0.1
c1ccc2c(c1)[nH]c1c3ccccc3sc21 | -0.95
N[C@H](C(=O)O)[C@H]1ON=C(Cl)[C@H]1O | -0.15

SMILES | T3 sensor activation Q score
C=CCOc1ccc(S(C)(=O)=O)cc1 | 1.85
CC(=O)CC[N+](C)(C)C | 0.75
Cc1c(NC(=O)Nc2c(Cl)cccc2Cl)c(=O)n(-c2ccccc2)n1C | 0.1
COC(=O)CC1(C(=O)OC)Nc2cc(Cl)c(Cl)cc2S(=O)(=O)N1O (stereo not drawn) | 0.7
COC(=O)c1c[n+]([O-])ccc1OC | -0.5
O=[N+]([O-])C1C(c2ccccc2)C12c1ccccc1-c1ccccc12 (stereo not drawn) | 3.55
CCOC(=O)c1nnsc1-c1ccc(-c2snnc2C(=O)OCC)cc1 | 0.95
OC[C@H]1O[C@@H](n2cnc3c2NC=NC[C@H]3O)C[C@@H]1O | 1.3
CCOC(=O)/C(C#N)=C1\SS/C(=C(/C#N)C(=O)OCC)S1 | 0.55
Cc1cc(=O)c2c(=O)[nH][nH]c2[nH]1 | -1.35
OCC1(CO)CC2(C1)CC(CO)(CO)C2 | -1.15
CC(=O)NS(=O)(=O)c1ccc2sc(C)nc2c1 | 0.15
CN(CCC#N)c1ccc(/C=C(\C#N)c2cccc(C(F)(F)F)c2)cc1 | -0.05
CC(C)=CCC/C(C)=C\C(N)=O | 0.2
NC(=O)c1cc(C(N)=O)nc(Cl)n1 | -0.8
NC1(N2SC(S)=C3CCCC=C32)CCCCC1 | 0.75
CC(C)(C)n1nc(C2CC2)cc1NC(=O)Nc1ccc(Cl)cc1 | 0.7
COC1C(=O)CCC2(CO2)C1(O)C1(C)OC1CC=C(C)C (stereo not drawn) | -1.6
CN(C)CCCN1c2ccc3ccccc3c2Sc2cccc(Cl)c21 | -0.4
O=c1[nH]c(SCc2ccccc2[N+](=O)[O-])nc2nc[nH]c12 | 0.3
Cc1cc(NC(=O)NC(=O)c2ccccc2NC(=O)C(C)N)ccc1Oc1ncc(Br)cn1 (stereo not drawn) | 4.35
CCc1ccc(CCN2C(=O)c3ccccc3C2=O)nc1 | 0.1

SMILES | T3 sensor activation Q score
COc1cc2ncnc(Nc3ccc(F)c(Cl)c3)c2cc1OCCCN1CCOCC1 | 1.2
CNC(=O)c1ccccc1Sc1ccc2c(/C=C/c3ccccn3)n[nH]c2c1 | 0.7
O=c1cc(-c2ccccc2)oc2ccc(O)cc12 | 0.15
CCCNC(=O)c1ccccc1C(=O)NC1(C(=O)NCCC)CCCC1 | -0.35
Cn1c(=O)c2c(nc(Oc3ccccc3)n2C)n(C)c1=O | 0.7
CC1=CC2C(C(O)CC3(C)C2CC(C)C32OCOC23COCO3)C2(C)CC(=CO)C(=O)C=C12 (stereo not drawn) | -3.35
c1cc(CN2CCCNCCNCCCNCC2)ccc1CN1CCCNCCNCCCNCC1 | -0.5
CN(C)c1nc(=NCc2ccco2)ss1 | -1.15
Nc1ccc(C(=O)Nc2ccc(NC(=O)c3ccco3)c(O)c2)cc1 | 1.85
COc1ccc([N+](=O)[O-])cc1NS(=O)(=O)c1ccc(C)cc1 | -0.7
Cc1cc(C)n2c(C)nnc2c1 | 1.85
Cc1nnc2nc(-c3ccccc3)nc(-c3ccccc3)n12 | -1.75
Cn1cnc2ncnn2c1=S | -1.2
O=C1OC(CN(Cc2ccccc2)Cc2ccccc2)CN1/N=C/c1ccc([N+](=O)[O-])o1 (stereo not drawn) | -0.6
CCOC(=O)c1cc(-c2ccccc2)nc2ccc(C)cc12 | 0.8
COc1cc(NC(C)=O)c2ncccc2c1NC(C)=O | 1.2
Nc1ncnc2c([C@@H]3O[C@H](CO)[C@@H](O)[C@H]3O)c[nH]c12 | 0.15
O=C(COc1cc(Cl)c(Cl)cc1Cl)Nc1ccc([N+](=O)[O-])cc1Cl | -0.3
CC(=O)CC(=O)Nc1ccc2ccccc2c1 | 1.25
Cc1ccc(CC#N)c(-c2c(CC#N)ccc(C)c2C)c1C | -0.85
Cc1cc2nc(CS)[nH]c2cc1C | -1.1
CN1C(=C=Cc2cc(I)c(O)c(I)c2)C(C)(C)c2ccccc21 | 1.9

SMILES | T3 sensor activation Q score
Cc1ccc(NC(=O)Nc2cccnc2)cc1NC(=O)Nc1cccnc1 | 0.95
Cc1ccn2c(C(C)O)nnc2c1 (stereo not drawn) | 0.05
Cc1c(CCO)c(=O)n2n1CCCC2 | -0.55
N#CC1C=Cc2c(ccc3ccccc23)N1C(=O)c1ccccc1 (stereo not drawn) | 2.65
CCN(CC)Cc1cc2[nH]c3c4ccc(Cl)cc4ncc3c2cc1OC | 1.9
Cc1ccc(S(=O)(=O)N2CC=C(N)N2)cc1 | -0.2
O=[N+]([O-])c1cccc(-c2nc3ccccc3s/c2=N/O)c1 | 1.3
O=C(N(c1ccccc1)c1ccccc1)N(c1ccccc1)c1ccccc1 | 1
CS/C(=N\S(=O)(=O)c1ccccc1)NNC(=O)c1c(-c2c(Cl)cccc2Cl)noc1C | 0.65
O=C(CC1C=Cc2ccccc2N1C(=O)c1ccccc1)c1ccccc1 (stereo not drawn) | -1.4
CCc1noc2cc(-c3ccccc3)n(C)c(=O)c12 | 0.35
c1ccc(Nc2cccc3c(Nc4ccccc4)cccc23)cc1 | -0.45
C(=N\n1cnnc1)/c1ccc2c(c1)CCC2 | 0.05
CC(C)NC(=O)c1ccc(C(C)C)cc1 | -0.3
COc1ccccc1NC(=O)c1cc2ccccc2cc1O | -0.55
O=C(C(Cl)Cl)N1CC2CCC(CC2)C1 | 1.4
CC1=Nc2ccccc2/C1=C\c1c(C)[nH]c2ccccc12 | -0.45
CC(C)(C)c1ccc(C(=O)N2CCOC23CCCCC3)cc1 | 1.85
Cc1cc(C)c(C#N)c(Sc2nc(C)c([N+](=O)[O-])c(C)c2C#N)n1 | -0.15
CC(C)c1ncc(CO)n1Cc1c(Cl)cccc1Cl | 1.85
